biological target: T1, Serine/threonine-protein kinase BRSK2 (Homo sapiens) (UniProt Q8IWQ3); details: at 0.1 µM
T1 sequence (whole entry): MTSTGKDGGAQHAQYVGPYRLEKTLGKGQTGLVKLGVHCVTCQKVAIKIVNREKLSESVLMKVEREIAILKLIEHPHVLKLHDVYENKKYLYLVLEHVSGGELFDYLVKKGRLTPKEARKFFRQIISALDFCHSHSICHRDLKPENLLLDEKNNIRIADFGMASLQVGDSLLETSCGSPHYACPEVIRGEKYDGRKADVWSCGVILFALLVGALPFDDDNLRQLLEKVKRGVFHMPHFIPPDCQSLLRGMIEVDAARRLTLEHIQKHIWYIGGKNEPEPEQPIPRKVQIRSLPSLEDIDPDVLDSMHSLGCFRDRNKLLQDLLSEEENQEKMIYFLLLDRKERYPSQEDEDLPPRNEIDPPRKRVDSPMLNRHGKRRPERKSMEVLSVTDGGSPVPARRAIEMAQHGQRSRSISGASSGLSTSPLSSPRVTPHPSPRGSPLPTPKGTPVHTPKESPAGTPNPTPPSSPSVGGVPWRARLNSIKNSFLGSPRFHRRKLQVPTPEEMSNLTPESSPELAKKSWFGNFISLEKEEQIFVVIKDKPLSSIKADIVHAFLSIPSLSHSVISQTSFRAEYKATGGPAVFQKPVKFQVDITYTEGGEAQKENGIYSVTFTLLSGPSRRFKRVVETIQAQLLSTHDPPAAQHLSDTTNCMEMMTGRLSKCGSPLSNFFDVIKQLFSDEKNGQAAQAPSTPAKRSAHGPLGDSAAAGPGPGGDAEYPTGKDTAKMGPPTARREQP

SMILES | inhibition
CCCN1CCC(Oc2cc(Nc3nc(Nc4cccc(F)c4C(N)=O)c4cc[nH]c4n3)c(OC)cc2Cl)CC1 | -0.51%
COc1cc(C)c(NC(=O)CN(C)C)cc1Nc1nc(Nc2cccc(F)c2C(N)=O)c2cc[nH]c2n1 | 0.37%
CC1=C(C(=O)Nc2ccc3[nH]ncc3c2)C(c2ccc(Cl)c(Cl)c2)CC(=O)N1 (stereo unspecified) | 1.61%
CCn1c(-c2nonc2N)nc2cncc(C(=O)N3CC[C@H](N)C3)c21 | 0.94%
NS(=O)(=O)c1ccc(N/N=C2\C(=O)Nc3ccc(C(=O)NCCc4c[nH]cn4)cc32)cc1 | 34.6%
CCCN1CCC=C(c2ccc(Nc3nc(Nc4ccccc4C(N)=O)c4cc[nH]c4n3)c(C)c2)C1 | 2.36%
CCn1c(-c2nonc2N)nc2cncc(C(=O)N3CCNCC3)c21 | -0.27%
Nc1nc(-c2ccc3c(c2)C(=Cc2cc(Br)c(O)c(Br)c2)C(=O)N3)cs1 | 0.58%
COc1ccc2cc(-c3c(-c4ccncc4)nc(-c4ccc([S+](C)[O-])cc4)n3C)ccc2c1 (stereo unspecified) | 1.67%
CC(C)=Cc1cccc2c1/C(=N/Nc1ccc(S(N)(=O)=O)cc1)C(=O)N2 | 14.6%
CS(=O)(=O)CCNCc1nc(-c2ccc3ncnc(Nc4ccc(F)c(Cl)c4)c3c2)cs1 | 2.32%
NC(=O)c1ccc(-c2nc(-c3ccccn3)c(-c3ccc4c(c3)OCO4)[nH]2)cc1 | 0.53%
COC(=O)Nc1nc2cc(Oc3cccc(NC(=O)Nc4cc(C(F)(F)F)ccc4F)c3)ccc2[nH]1 | 1.38%
Cc1nnc(-c2ccc(C)c(-c3ccc(C(=O)Nc4cccc(C#N)c4)cc3)c2)o1 | 2.39%
COc1ccc(-c2ccncc2)cc1C(N)=O | 4.68%
CC(=O)Nc1cccc(C#Cc2cncnc2Nc2ccc(OCc3cccc(F)c3)c(Cl)c2)n1 | 1.19%
Cc1ccc(C(=O)NC2CCCCC2)cc1-c1ccc(C(=O)NCC2CC2)cc1 | 1.87%

SMILES | inhibition
COc1ccc(-c2nn3ncccc3c2-c2ccnc(Nc3ccc(Cl)c(C(F)(F)F)c3)n2)cc1 | 2.7%
CC1=C(C(=O)Nc2ccc3[nH]ncc3c2)C(c2ccc(F)cc2)NC(=O)N1 (stereo unspecified) | 1.99%
COc1cc2ncn(-c3cc(O[C@@H](C)c4ccccc4Cl)c(C(N)=O)s3)c2cc1OC | 19.4%
CS(=O)(=O)CCN(CC#N)Cc1ccc(-c2ccc3ncnc(Nc4ccc(OCc5cccc(F)c5)c(Cl)c4)c3c2)o1 | 0.28%
O=C1NC(=O)C(c2ccccc2Cl)=C1Nc1cccc(O)c1 | 1.63%
COc1ccc(-c2coc3ncnc(N)c23)cc1 | 2.46%
CS(=O)(=O)CCNCc1ccc(-c2ccc3ncnc(Nc4ccc(OCc5ccccc5)c(Cl)c4)c3c2)o1 | 0.27%
COc1cc2ncn(-c3cc(O[C@H](C)c4ccccc4Cl)c(C(N)=O)s3)c2cc1OC | 42%
CCn1c(-c2nonc2N)nc2cnc(Oc3cccc(NC(=O)c4ccc(OCCN5CCOCC5)cc4)c3)cc21 | 1.64%
CCn1c(-c2nonc2N)nc2c(N3CCCC3)nccc21 | 1.48%
Cc1nn(C)c2cc(N(C)c3ccnc(Nc4cccc(S(N)(=O)=O)c4)n3)ccc12 | 0.72%
Fc1cccc(COc2ccc(Nc3ncnc4cc(-c5ccc[nH]5)sc34)cc2Cl)c1 | 0.79%
CCn1c(-c2nonc2N)nc2c(C#CC(C)(C)O)nc(CN3CCCC3)cc21 | 1.38%
O=C1Nc2ccc(C(=O)c3ccco3)cc2C1=Cc1cc(Cl)c(O)c(Cl)c1 | 3.02%
CC1=C(C(=O)Nc2ccc3[nH]ncc3c2)C(c2ccc3ccccc3c2)CC(=O)N1 (stereo unspecified) | 3.96%
Fc1cccc(COc2ccc(Nc3ncnc4sc(-c5cccs5)cc34)cc2Cl)c1 | 0.22%

biological target: T1, Serine/threonine-protein kinase BRSK2 (Homo sapiens); details: at 1 µM

SMILES | inhibition
CCCN1CCC(Oc2cc(Nc3nc(Nc4cccc(F)c4C(N)=O)c4cc[nH]c4n3)c(OC)cc2Cl)CC1 | 0.24%
COc1cc(C)c(NC(=O)CN(C)C)cc1Nc1nc(Nc2cccc(F)c2C(N)=O)c2cc[nH]c2n1 | -2.24%
CC1=C(C(=O)Nc2ccc3[nH]ncc3c2)C(c2ccc(Cl)c(Cl)c2)CC(=O)N1 (stereo unspecified) | 15.5%
CCn1c(-c2nonc2N)nc2cncc(C(=O)N3CC[C@H](N)C3)c21 | 6.07%
NS(=O)(=O)c1ccc(N/N=C2\C(=O)Nc3ccc(C(=O)NCCc4c[nH]cn4)cc32)cc1 | 74.9%
CCCN1CCC=C(c2ccc(Nc3nc(Nc4ccccc4C(N)=O)c4cc[nH]c4n3)c(C)c2)C1 | 6.53%
CCn1c(-c2nonc2N)nc2cncc(C(=O)N3CCNCC3)c21 | 2.15%
Nc1nc(-c2ccc3c(c2)C(=Cc2cc(Br)c(O)c(Br)c2)C(=O)N3)cs1 | 8.7%
COc1ccc2cc(-c3c(-c4ccncc4)nc(-c4ccc([S+](C)[O-])cc4)n3C)ccc2c1 (stereo unspecified) | 0.66%
CC(C)=Cc1cccc2c1/C(=N/Nc1ccc(S(N)(=O)=O)cc1)C(=O)N2 | 58.2%
CS(=O)(=O)CCNCc1nc(-c2ccc3ncnc(Nc4ccc(F)c(Cl)c4)c3c2)cs1 | 6.52%
NC(=O)c1ccc(-c2nc(-c3ccccn3)c(-c3ccc4c(c3)OCO4)[nH]2)cc1 | 1.06%
COC(=O)Nc1nc2cc(Oc3cccc(NC(=O)Nc4cc(C(F)(F)F)ccc4F)c3)ccc2[nH]1 | 2.1%
Cc1nnc(-c2ccc(C)c(-c3ccc(C(=O)Nc4cccc(C#N)c4)cc3)c2)o1 | 4.23%
COc1ccc(-c2ccncc2)cc1C(N)=O | 8.59%
CC(=O)Nc1cccc(C#Cc2cncnc2Nc2ccc(OCc3cccc(F)c3)c(Cl)c2)n1 | 5.79%
Cc1ccc(C(=O)NC2CCCCC2)cc1-c1ccc(C(=O)NCC2CC2)cc1 | -1.13%

SMILES | inhibition
COc1ccc(-c2nn3ncccc3c2-c2ccnc(Nc3ccc(Cl)c(C(F)(F)F)c3)n2)cc1 | 4.49%
CC1=C(C(=O)Nc2ccc3[nH]ncc3c2)C(c2ccc(F)cc2)NC(=O)N1 (stereo unspecified) | 15.5%
COc1cc2ncn(-c3cc(O[C@@H](C)c4ccccc4Cl)c(C(N)=O)s3)c2cc1OC | 58.9%
CS(=O)(=O)CCN(CC#N)Cc1ccc(-c2ccc3ncnc(Nc4ccc(OCc5cccc(F)c5)c(Cl)c4)c3c2)o1 | 0.65%
O=C1NC(=O)C(c2ccccc2Cl)=C1Nc1cccc(O)c1 | 8.81%
COc1ccc(-c2coc3ncnc(N)c23)cc1 | 4.44%
CS(=O)(=O)CCNCc1ccc(-c2ccc3ncnc(Nc4ccc(OCc5ccccc5)c(Cl)c4)c3c2)o1 | 2.32%
COc1cc2ncn(-c3cc(O[C@H](C)c4ccccc4Cl)c(C(N)=O)s3)c2cc1OC | 69.2%
CCn1c(-c2nonc2N)nc2cnc(Oc3cccc(NC(=O)c4ccc(OCCN5CCOCC5)cc4)c3)cc21 | 2.71%
CCn1c(-c2nonc2N)nc2c(N3CCCC3)nccc21 | 3.56%
Cc1nn(C)c2cc(N(C)c3ccnc(Nc4cccc(S(N)(=O)=O)c4)n3)ccc12 | 4.4%
Fc1cccc(COc2ccc(Nc3ncnc4cc(-c5ccc[nH]5)sc34)cc2Cl)c1 | 4.01%
CCn1c(-c2nonc2N)nc2c(C#CC(C)(C)O)nc(CN3CCCC3)cc21 | 3.23%
O=C1Nc2ccc(C(=O)c3ccco3)cc2C1=Cc1cc(Cl)c(O)c(Cl)c1 | 13.1%
CC1=C(C(=O)Nc2ccc3[nH]ncc3c2)C(c2ccc3ccccc3c2)CC(=O)N1 (stereo unspecified) | 31.3%
Fc1cccc(COc2ccc(Nc3ncnc4sc(-c5cccs5)cc34)cc2Cl)c1 | 1.9%
